FXIIa mix inh – factor XIIa (human) inhibition, mixture screen. purified FXIIa, fluorogenic substrate, pooled mixtures. inhibition, % at 5 µM. 62,000 tested, 0.2% active. AID 684;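 also: 0% = enzyme without compound and 100% = no enzyme blank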
Target sequence (P00748 20-372 limits assumed): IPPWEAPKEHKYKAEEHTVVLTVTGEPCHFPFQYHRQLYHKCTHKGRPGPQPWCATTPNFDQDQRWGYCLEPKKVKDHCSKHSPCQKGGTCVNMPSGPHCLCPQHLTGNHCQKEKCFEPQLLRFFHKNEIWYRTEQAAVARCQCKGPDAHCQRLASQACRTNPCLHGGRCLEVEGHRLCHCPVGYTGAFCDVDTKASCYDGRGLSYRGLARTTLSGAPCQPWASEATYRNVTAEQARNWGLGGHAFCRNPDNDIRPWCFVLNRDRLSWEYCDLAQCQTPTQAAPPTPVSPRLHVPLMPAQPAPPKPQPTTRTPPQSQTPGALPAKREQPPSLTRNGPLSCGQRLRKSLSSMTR
Target sequence (P00748 373-615 limits assumed): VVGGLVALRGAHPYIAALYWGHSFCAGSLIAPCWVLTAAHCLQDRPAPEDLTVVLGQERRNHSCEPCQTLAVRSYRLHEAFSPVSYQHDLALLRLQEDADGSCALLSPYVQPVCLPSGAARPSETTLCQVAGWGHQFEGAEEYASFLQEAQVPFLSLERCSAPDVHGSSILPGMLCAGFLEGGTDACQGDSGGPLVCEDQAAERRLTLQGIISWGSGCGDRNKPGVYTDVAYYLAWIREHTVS
Cathepsin G inh – inhibitors of human cathepsin G; purified enzyme, AMC-tetrapeptide fluorescence, pooled mixtures; inhibition, % at 5 µM (by protocol); 62,000 tested, 0.2% active; AID 581;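 active = inhibition above 20% in each of the two mixture wells holding the compound; inactive = inhibition of 20% or less in either well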;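 also: 0% = enzyme control without mixture and 100% = blank lacking enzyme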
C1s inh – blocks human complement C1s protease activity. purified C1s, fluorogenic AMC substrate, pooled mixtures. mean inhibition % of two 10-compound mixtures (stronger effect = higher value), % at 5 µM (by protocol). 62,000 tested, 0.16% active. AID 538;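 active = inhibition above 20% in each of the two 10-compound mixture wells holding the compound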;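 also: 0% = enzyme wells lacking compound mixture and 100% = no-enzyme blank wells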
FXIa inh mix – blocks human factor XIa in pooled compound mixtures; P03951; purified FXIa, fluorogenic substrate; inhibition, % at 5 µM; 62,000 tested, 0.19% active; AID 680;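 also: each value is inhibition by a whole ten-compound pool holding the compound; 0% = enzyme with no mixture and 100% = wells lacking enzyme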
Numbers without * were called inactive. Hits are enriched below; roughly 0.5% of the tested compounds scored in any of these assays. Rule as the data show it, unless noted: active = inhibition above about 20% (passing the limit was not always enough); inactive = the rest.

Screening O=C(C1CCC(CNS(=O)(=O)c2cccc3cccnc23)CC1)N1CCCC1 (configuration not stated) returned FXIIa mix inh 22.2*, Cathepsin G inh -1.6, C1s inh -32.0 and FXIa inh mix 1.3.
COc1ccc(C(=O)n2nc(-c3ccccc3)nc2N)cc1OC was read as FXIIa mix inh 7.8, Cathepsin G inh 43.6*, C1s inh -7.2 and FXIa inh mix 12.7.
COc1ccc(S(=O)(=O)n2nc(OC(=O)c3cccs3)cc2N)cc1 was read as FXIIa mix inh 2.2, Cathepsin G inh 37.5*, C1s inh -15.9 and FXIa inh mix 20.9.
For C=CCOc1ccc(C2C(C(=O)c3ccco3)=C(O)C(=O)N2Cc2cccnc2)cc1 (configuration not stated) the results were FXIIa mix inh 2.8, Cathepsin G inh 5.0, C1s inh -58.4 and FXIa inh mix 2.4.
Screening CCCCC(=O)Nc1ccc(NC(=O)c2cc(OC)c(OC)c(OC)c2)cn1 returned FXIIa mix inh -10.1, Cathepsin G inh 2.7, C1s inh -30.6 and FXIa inh mix 2.1.
Screening O=C(O)CCCC(=O)Nc1ccccc1C(=O)O returned FXIIa mix inh 1.0, Cathepsin G inh 10.0, C1s inh 49.3* and FXIa inh mix 6.5.
`COc1ccc(C2C=C(c3ccccc3)Nc3nc(CCCO)nn32)cc1` (configuration not stated) gave FXIIa mix inh 9.4, Cathepsin G inh 10.0, C1s inh -26.4 and FXIa inh mix 40.8*.
Screening COc1ccc(S(=O)(=O)n2nc(OC(=O)c3ccccc3)cc2N)cc1 returned FXIIa mix inh 11.8, Cathepsin G inh 35.0*, C1s inh 23.4 and FXIa inh mix 27.7*.
C=CCNC(=O)c1ccc(Cl)cc1Cl was read as FXIIa mix inh -20.7, Cathepsin G inh 13.6, C1s inh 13.6 and FXIa inh mix 24.8*.
For CCn1c(SC)nnc1-c1sc2cc(Cl)ccc2c1Cl the results were FXIIa mix inh 42.5*, Cathepsin G inh 9.6, C1s inh 14.8 and FXIa inh mix 18.1.
CC(=O)c1ccc(Oc2ncnc3sccc23)c(CN2CCOCC2)c1 was read as FXIIa mix inh 1.4, Cathepsin G inh 2.2, C1s inh 5.2 and FXIa inh mix 8.2.
For COc1cccc(N2C(=O)N(c3ccccc3Cl)C3CS(=O)(=O)CC32)c1 (configuration not stated) the results were FXIIa mix inh 3.0, Cathepsin G inh 16.6, C1s inh 23.0* and FXIa inh mix 9.2.
For N#Cc1nc(-c2ccc(OCc3ccccc3)cc2)oc1NCc1cccnc1 the results were FXIIa mix inh 2.6, Cathepsin G inh 1.7, C1s inh 0.9 and FXIa inh mix 22.8.
`CS(=O)(=O)N1CCCC(C(=O)NCc2ccc(F)cc2Cl)C1` (configuration not stated) gave FXIIa mix inh -5.6, Cathepsin G inh -1.7, C1s inh -2.4 and FXIa inh mix 7.7.
Screening CCCCN1C(=O)/C(=C2\SC(N3CCCCC3)=NC2=O)c2ccccc21 returned FXIIa mix inh 8.3, Cathepsin G inh 14.9, C1s inh 22.8* and FXIa inh mix 4.0.
For O=C1N=C(N2CCOCC2)S/C1=C1\C(=O)N(Cc2ccccc2)c2ccc(Br)cc21 the results were FXIIa mix inh -15.5, Cathepsin G inh -3.9, C1s inh -1.7 and FXIa inh mix 2.5.
O=C(Oc1cc2oc(=O)c3c(c2cc1Cl)CCCC3)c1ccco1 was read as FXIIa mix inh -15.5, Cathepsin G inh 6.3, C1s inh -26.8 and FXIa inh mix 2.4.
Screening COc1ccc2[nH]c(=O)c(CN(CCCN(C)C)C(=O)Nc3ccc(F)cc3)cc2c1 returned FXIIa mix inh 10.9, Cathepsin G inh 8.0, C1s inh 7.9 and FXIa inh mix 5.3.
Screening O=C(Nc1ccccc1F)N(CCCN1CCOCC1)Cc1cc2cc3c(cc2[nH]c1=O)OCCO3 returned FXIIa mix inh -6.9, Cathepsin G inh 7.2, C1s inh 3.0 and FXIa inh mix 10.9.
`COCc1c(C)cc(C)c(/C=N/O)c1C` gave FXIIa mix inh -5.1, Cathepsin G inh -1.4, C1s inh 1.7 and FXIa inh mix 6.1.
Screening Cc1c(=O)n(OCc2ccccc2)c2ccccc2[n+]1[O-] returned FXIIa mix inh 2.9, Cathepsin G inh 10.4, C1s inh 6.4 and FXIa inh mix 6.0.
CCC(=O)Nc1nc(C)cc(SCC(=O)OC)n1 was read as FXIIa mix inh -0.8, Cathepsin G inh 9.0, C1s inh 17.4 and FXIa inh mix 20.7*.
For COc1ccc(N2C(=O)C3CCCN3C2c2cccc(C)c2)cc1Cl (configuration not stated) the results were FXIIa mix inh 22.6*, Cathepsin G inh 2.9, C1s inh -27.0 and FXIa inh mix 3.3.
CC(=O)Nc1cc(OC(=O)c2ccco2)cc(OC(=O)c2ccco2)c1 was read as FXIIa mix inh 8.7, Cathepsin G inh -3.7, C1s inh 10.9 and FXIa inh mix 25.0*.
For CCCCOC(=O)CCn1[nH]c(=O)c2ccccc2c1=O the results were FXIIa mix inh 0.5, Cathepsin G inh 12.9, C1s inh 14.5 and FXIa inh mix 6.4.
For C=CCNC(=O)c1ccc(C)cc1Cl the results were FXIIa mix inh 3.5, Cathepsin G inh 9.2, C1s inh 4.8 and FXIa inh mix -5.8.
Nc1nc(Cn2nnc(-c3ccccc3Cl)n2)nc(N2CCOCC2)n1 was read as FXIIa mix inh 20.9*, Cathepsin G inh 0.2, C1s inh 2.2 and FXIa inh mix 2.8.
Screening O=C(CSc1nnnn1-c1ccc(Cl)cc1)N1CCc2ccccc2C1 returned FXIIa mix inh 2.9, Cathepsin G inh 16.1, C1s inh 10.8 and FXIa inh mix 6.5.
For Cn1c(=O)c2cc(S(=O)(=O)Nc3ccc4c(c3)OCO4)ccc2n(C)c1=O the results were FXIIa mix inh -9.9, Cathepsin G inh 1.2, C1s inh 4.9 and FXIa inh mix 1.0.
`O=C(Oc1ccc2ccccc2c1)c1ccco1` gave FXIIa mix inh 4.5, Cathepsin G inh -13.8, C1s inh -111.8 and FXIa inh mix -41.8.
Screening COc1ccc(-c2nnc3n2N=C(c2ccccc2)CS3)cc1OC returned FXIIa mix inh 32.0*, Cathepsin G inh 10.2, C1s inh 11.8 and FXIa inh mix 5.2.
For CC1(C)Cc2ccccc2C2CC(O)C(=O)N21 (configuration not stated) the results were FXIIa mix inh 2.9, Cathepsin G inh 0.6, C1s inh -11.0 and FXIa inh mix 7.1.
`O=C(NCc1ccco1)C(Cc1ccccc1)N1C(=O)c2ccccc2C1=O` (configuration not stated) gave FXIIa mix inh 3.8, Cathepsin G inh -2.4, C1s inh 1.0 and FXIa inh mix 25.6*.
Screening NC(=O)c1ccccc1NC(=O)CN1CCOCC1 returned FXIIa mix inh 11.4, Cathepsin G inh 8.2, C1s inh 0.4 and FXIa inh mix 20.3*.
`O=C(CCn1[nH]c(=O)c2ccccc2c1=O)OC1CCCCC1` gave FXIIa mix inh 3.7, Cathepsin G inh 9.7, C1s inh 15.0 and FXIa inh mix 20.5*.
Screening Cn1c(=O)oc2cc(S(=O)(=O)Nc3ccc4c(c3)OCO4)ccc21 returned FXIIa mix inh 45.1*, Cathepsin G inh 6.4, C1s inh 14.8 and FXIa inh mix 6.8.

Screening data as filed in PubChem BioAssay.
